Legend:
Assay in all cases: yeast three-hybrid, YBZ-1, SC-Leu-His + 0.5 mM 3-AT, 4 days
Settings in all cases: tags: N-Gal4 AD-HA kept; label: inside an RPR1-promoter hybrid RNA with tandem MS2 sites; ssRNA
PUM1 PUF domain R4-EPS = PUM1 PUF domain R4-EPS (Homo sapiens, UniProt Q14671 828-1176, N971E;H972P;Q975S)
Outline: (§1)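 Repeat regions from input (SC-Leu) and selection (SC-Leu-His + 0.5 mM 3-AT) plates were PCR-amplified and Illumina-sequenced after four days of growth. The cells were strain YBZ-1 with a LexA–MS2 coat fusion and a HIS3 reporter, co-expressing Pumilio-1 PUF domain libraries and matching RNA elements from a centromeric plasmid. The interaction score is the log change in variant frequency from input to selection, taken in log2 with a pseudocount of 1 for absent variants.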

PUM1 PUF domain R4-GHF = PUM1 PUF domain R4-GHF (Homo sapiens, UniProt Q14671 828-1176, N971G;Q975F)
Outline: as §1

PUM1 PUF domain R8-HWV = PUM1 PUF domain R8-HWV (Homo sapiens, UniProt Q14671 828-1176, N1122H;Y1123W;Q1126V)
Outline: as §1

PUM1 PUF domain R4-DHL = PUM1 PUF domain R4-DHL (Homo sapiens, UniProt Q14671 828-1176, N971D;Q975L)
Outline: as §1

PUM1 PUF domain R5-LYC = PUM1 PUF domain R5-LYC (Homo sapiens, UniProt Q14671 828-1176, C1007L;R1008Y;Q1011C)
Outline: as §1

PUM1 PUF domain R1-RRA = PUM1 PUF domain R1-RRA (Homo sapiens, UniProt Q14671 828-1176, S863R;Q867A)
Outline: as §1

PUM1 PUF domain R1-KCV = PUM1 PUF domain R1-KCV (Homo sapiens, UniProt Q14671 828-1176, S863K;R864C;Q867V)
Outline: as §1

PUM1 PUF domain R5-RMG = PUM1 PUF domain R5-RMG (Homo sapiens, UniProt Q14671 828-1176, C1007R;R1008M;Q1011G)
Outline: as §1

PUM1 PUF domain R5-KHW = PUM1 PUF domain R5-KHW (Homo sapiens, UniProt Q14671 828-1176, C1007K;R1008H;Q1011W)
Outline: as §1

PUM1 PUF domain R4-CNA = PUM1 PUF domain R4-CNA (Homo sapiens, UniProt Q14671 828-1176, N971C;H972N;Q975A)
Outline: as §1

PUM1 PUF domain R4-NNH = PUM1 PUF domain R4-NNH (Homo sapiens, UniProt Q14671 828-1176, H972N;Q975H)
Outline: as §1

PUM1 PUF domain R4-PYL = PUM1 PUF domain R4-PYL (Homo sapiens, UniProt Q14671 828-1176, N971P;H972Y;Q975L)
Outline: as §1

PUM1 PUF domain R4-CMS = PUM1 PUF domain R4-CMS (Homo sapiens, UniProt Q14671 828-1176, N971C;H972M;Q975S)
Outline: as §1

PUM1 PUF domain R5-GVE = PUM1 PUF domain R5-GVE (Homo sapiens, UniProt Q14671 828-1176, C1007G;R1008V;Q1011E)
Outline: as §1

PUM1 PUF domain R6-VWY = biological target: T1, PUM1 PUF domain R6-VWY (Homo sapiens, UniProt Q14671 828-1176, N1043V;Y1044W;Q1047Y)
T1 sequence: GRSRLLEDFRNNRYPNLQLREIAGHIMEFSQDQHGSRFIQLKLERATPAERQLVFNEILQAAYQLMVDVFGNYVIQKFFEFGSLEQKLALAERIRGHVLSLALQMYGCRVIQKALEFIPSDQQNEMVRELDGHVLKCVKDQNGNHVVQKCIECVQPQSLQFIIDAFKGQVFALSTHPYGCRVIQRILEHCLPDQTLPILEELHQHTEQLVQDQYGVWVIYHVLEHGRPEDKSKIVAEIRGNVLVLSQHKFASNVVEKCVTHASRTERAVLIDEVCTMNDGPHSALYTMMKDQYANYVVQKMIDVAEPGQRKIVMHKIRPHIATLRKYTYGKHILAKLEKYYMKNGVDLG
Outline: as §1

Sequence: GGCUAGAACUAGUGGAUCCCCCGGCGCCCGGCGGCUCGAGCCCGGGUAAGUGUAAAUAGUCUGCAUGCCGCCGGGCGCCAUGCCUGCAGGUCGACUCUAGAAAACAUG
- binding signal (PUM1 PUF domain R4-EPS): 3.28 log2 enrichment (interaction score)
- binding signal (PUM1 PUF domain R4-GHF): 4.42 log2 enrichment (interaction score)
- binding signal (PUM1 PUF domain R8-HWV): 3.05 log2 enrichment (interaction score)
- binding signal (PUM1 PUF domain R4-DHL): 2.49 log2 enrichment (interaction score)
- binding signal (PUM1 PUF domain R5-LYC): 3.33 log2 enrichment (interaction score)

Sequence: GGCUAGAACUAGUGGAUCCCCCGGCGCCCGGCGGCUCGAGCCCGGGUAAGUGUAAAUUGUCUGCAUGCCGCCGGGCGCCAUGCCUGCAGGUCGACUCUAGAAAACAUG
- binding signal (PUM1 PUF domain R1-RRA): 1.49 log2 enrichment (interaction score)
- binding signal (PUM1 PUF domain R1-KCV): 3.99 log2 enrichment (interaction score)

Sequence: GGCUAGAACUAGUGGAUCCCCCGGCGCCCGGCGGCUCGAGCCCGGGUAAGUGUAAAUCGUCUGCAUGCCGCCGGGCGCCAUGCCUGCAGGUCGACUCUAGAAAACAUG
- binding signal (PUM1 PUF domain R1-RRA): 2.68 log2 enrichment (interaction score)

Sequence: GGCUAGAACUAGUGGAUCCCCCGGCGCCCGGCGGCUCGAGCCCGGGUAAGUGUCAAUAGUCUGCAUGCCGCCGGGCGCCAUGCCUGCAGGUCGACUCUAGAAAACAUG
- binding signal (PUM1 PUF domain R5-RMG): 2.42 log2 enrichment (interaction score)
- binding signal (PUM1 PUF domain R5-KHW): 2.97 log2 enrichment (interaction score)

Sequence: GGCUAGAACUAGUGGAUCCCCCGGCGCCCGGCGGCUCGAGCCCGGGUAAGUGUAUAUAGUCUGCAUGCCGCCGGGCGCCAUGCCUGCAGGUCGACUCUAGAAAACAUG
- binding signal (PUM1 PUF domain R4-CNA): 1.78 log2 enrichment (interaction score)
- binding signal (PUM1 PUF domain R4-DHL): 3.13 log2 enrichment (interaction score)
- binding signal (PUM1 PUF domain R4-NNH): 2.5 log2 enrichment (interaction score)
- binding signal (PUM1 PUF domain R4-PYL): 3.32 log2 enrichment (interaction score)
- binding signal (PUM1 PUF domain R4-CMS): 3.01 log2 enrichment (interaction score)

Sequence: GGCUAGAACUAGUGGAUCCCCCGGCGCCCGGCGGCUCGAGCCCGGGUAAGUGUACAUAGUCUGCAUGCCGCCGGGCGCCAUGCCUGCAGGUCGACUCUAGAAAACAUG
- binding signal (PUM1 PUF domain R4-CNA): 2.26 log2 enrichment (interaction score)
- binding signal (PUM1 PUF domain R4-CMS): 2.83 log2 enrichment (interaction score)

Sequence: GGCUAGAACUAGUGGAUCCCCCGGCGCCCGGCGGCUCGAGCCCGGGUAAGCGUAAAUAGUCUGCAUGCCGCCGGGCGCCAUGCCUGCAGGUCGACUCUAGAAAACAUG
- binding signal (PUM1 PUF domain R8-HWV): 4.26 log2 enrichment (interaction score)

Sequence: GGCUAGAACUAGUGGAUCCCCCGGCGCCCGGCGGCUCGAGCCCGGGUAAGUGUGAAUAGUCUGCAUGCCGCCGGGCGCCAUGCCUGCAGGUCGACUCUAGAAAACAUG
- binding signal (PUM1 PUF domain R5-GVE): 3.01 log2 enrichment (interaction score)

Sequence: GGCUAGAACUAGUGGAUCCCCCGGCGCCCGGCGGCUCGAGCCCGGGUAAGUGUUAAUAGUCUGCAUGCCGCCGGGCGCCAUGCCUGCAGGUCGACUCUAGAAAACAUG
- binding signal (PUM1 PUF domain R5-KHW): 3.92 log2 enrichment (interaction score)
- binding signal (PUM1 PUF domain R5-LYC): 2.27 log2 enrichment (interaction score)

Sequence: GGCUAGAACUAGUGGAUCCCCCGGCGCCCGGCGGCUCGAGCCCGGGUAAGUGAAAAUAGUCUGCAUGCCGCCGGGCGCCAUGCCUGCAGGUCGACUCUAGAAAACAUG
- binding signal (PUM1 PUF domain R6-VWY): 3.66 log2 enrichment (interaction score)

— publication PMC8384837, “Expanding the binding specificity for RNA recognition by a PUF domain”
